High-throughput results deposited in PubChem BioAssay by National Center for Advancing Translational Sciences (NCATS).
AmpC detergent: AmpC beta-lactamase inhibition with detergent present. AmpC hydrolysis of nitrocefin, absorbance 480 nm, 0.01% Triton. Potency, µM (titrated, usually from 114 µM), actives largely listed as inhibitors. AID 485294. actives 0.041% (n = 370,000); further: nearly all actives have a fitted effect of over 25% in size
Target sequence (P00811 whole entry, looked up): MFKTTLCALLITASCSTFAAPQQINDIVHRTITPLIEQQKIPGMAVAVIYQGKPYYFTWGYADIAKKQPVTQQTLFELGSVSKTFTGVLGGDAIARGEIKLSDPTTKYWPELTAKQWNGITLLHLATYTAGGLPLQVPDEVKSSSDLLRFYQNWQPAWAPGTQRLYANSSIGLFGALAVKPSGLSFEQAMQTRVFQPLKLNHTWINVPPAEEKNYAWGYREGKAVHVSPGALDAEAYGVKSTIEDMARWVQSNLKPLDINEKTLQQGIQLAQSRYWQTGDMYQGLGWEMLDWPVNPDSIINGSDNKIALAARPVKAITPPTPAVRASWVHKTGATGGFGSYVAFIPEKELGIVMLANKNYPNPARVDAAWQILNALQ
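20 mM phosphate pH 7.0 + 0.01% (detergent screen) or 0.0001% Triton X-100; 5.3 nM AmpC reagent; cpd preinc 15 min RT; nitrocefin (800 uM stock) to start; A480 q20 s × 4 min; Activity was normalised to no-enzyme and no-compound control wells.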
AmpC no deterg: AmpC beta-lactamase inhibition without detergent. P00811. AmpC nitrocefin hydrolysis, absorbance 480 nm, 0.0001% Triton. Potency, µM (series often up to 57.1 µM), actives largely listed as inhibitors. actives 0.52% (n = 330,000). AID 485341; further: nearly all actives have a fitted effect of over 20% in size
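20 mM phosphate pH 7.0 + 0.01% (detergent screen) or 0.0001% Triton X-100; 5.3 nM AmpC reagent; cpd preinc 15 min RT; nitrocefin (800 uM stock) to start; A480 q20 s × 4 min; Activity was normalised to no-enzyme and no-compound control wells.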
Each line names hits and unclear results; the compound was inactive in the other large screens. This excerpt belongs to a sample that is enriched for hits. The call rests on the fitted dose curve; in most records, active means well fitted curve in the direction sought with a large enough effect; inconclusive means small, poorly fitted or top-dose-only effect, or another doubt; inactive means no such curve, though single readings can be large; an effect the other way counts as inactive or inconclusive.

CC(C)c1ccc(S(=O)(=O)/N=C2/C=CC(=O)c3ccccc32)cc1	AmpC no deterg 28µM
COc1ccc(C(=O)Nc2cccc(/C=C(\CCC(=O)O)c3nc4ccccc4s3)c2)cc1	none
COc1cccc(Nc2ncnc3nc[nH]c23)c1	AmpC detergent inconclusive, AmpC no deterg 3.16µM
NS(=O)(=O)c1cccc(NC(=O)CSc2nc3nc(-c4cccs4)cc(C(F)(F)F)c3c(=O)[nH]2)c1	AmpC no deterg 16µM
COc1ccc(-c2cn3nc(SCC(=O)Nc4ccc(C)c(Cl)c4)ccc3n2)cc1	none (no result: AmpC no deterg)
CC(C)NC(=O)c1ccc2c(c1)nc1n2CCCCC1	none (no result: AmpC no deterg)
CC(C)CCNC(=O)c1cccc(-n2cnc3cccnc32)c1	none (no result: AmpC no deterg)
COC(=O)C1(C(=O)OC)NOC2C(=O)N(N(C)c3ncc(C(F)(F)F)cc3Cl)C(=O)C21 (stereo not given)	none
Cc1nnc(NC(=O)c2cccc(F)c2)s1	none
O=C(CCCSc1ccccc1)Nc1nc(-c2ccco2)c(-c2ccco2)s1	AmpC no deterg 28.2µM
COc1cccc(C2CC(=O)Nc3cc4c(cc32)OCCO4)c1OC (stereo not given)	none (no result: AmpC no deterg)
Cc1cc(C(=O)NCCCN2CCOCC2)n(-c2ccccc2)n1	AmpC detergent inconclusive, AmpC no deterg 39.8µM
COc1ccccc1NC(=O)C1=C(C)Nc2nc(SCc3cc(C)ccc3C)nn2C1c1ccccc1 (stereo not given)	none (no result: AmpC no deterg)
CCN(c1ccccc1)S(=O)(=O)c1cc(NC(=O)Nc2ccccc2C#N)ccc1Cl	AmpC detergent inconclusive, AmpC no deterg 8.91µM
Cc1cc(NC(=O)C(C)SCC(=O)Nc2cc(C(F)(F)F)ccc2N2CCCCC2)no1 (stereo not given)	AmpC no deterg 31.6µM
COc1cccc(CNC(=O)Cn2c(C)c3cnn(-c4ccccc4)c(=O)c3c2C)c1	none (no result: AmpC no deterg)
Cc1ccc(NC(=O)CSc2nnc3c(n2)[nH]c2ccccc23)cc1	AmpC detergent inconclusive
O=C(Nc1ccc(F)cc1)c1cc(S(=O)(=O)Nc2ccc(F)cc2)cs1	none
Cc1ccc(C)c(NC(=O)CN(C)C(=O)c2ccc3[nH]c4c(c3c2)CC(C)CC4)c1 (stereo not given)	none
CC(C)CCn1c(=O)c2sccc2n2c(CCCC(=O)Nc3ccc(C(C)C)cc3)nnc12	none (no result: AmpC no deterg)
CC(C)(C)OC(=O)N1CCC(c2c(C(=O)Nc3ccc4c(c3)OCCO4)cnn2-c2ccc(F)cc2F)CC1	none (no result: AmpC no deterg)
Cn1c2ccccc2c2cc(/C=N/NC(=O)c3cc(O)cc(O)c3)ccc21	AmpC no deterg 16µM
Cc1ccccc1N1C(=O)CC(Nc2ccc3c(c2)OCO3)C1=O (stereo not given)	none
Cc1cc(C)cc(NC(=O)Cn2cc(S(=O)(=O)NC(C)(C)C)c(S(=O)(=O)NC(C)(C)C)c2)c1	none (no result: AmpC no deterg)
Cc1ccc(-n2c(C)cc(/C=C3\SC(=O)NC3=O)c2C)cc1	none
Cc1ccc(C)c(S(=O)(=O)c2nnn3c2nc(Nc2ccc(F)c(Cl)c2)c2sccc23)c1	none (no result: AmpC no deterg)
Cc1cc(C(=O)N2CCOCC2)n(-c2ccccc2)n1	none
CCOC(=O)N1CCC(Nc2cc(C)nc3c(-c4ccccc4OC)c(C)nn23)CC1	AmpC no deterg 28.2µM
O=C(Nc1ccc(F)cc1F)c1ccc(-n2cnc3cccnc32)cc1	none (no result: AmpC no deterg)
Cn1c(=O)[nH]c(=O)c2c1nc(CN1CCN(c3cccc(Cl)c3)CC1)n2Cc1ccccc1Cl	AmpC detergent inconclusive, AmpC no deterg 45µM
Cc1ccc(NC(=O)NCc2c(-n3cccc3)sc3c2CCCC3)c(Cl)c1	none (no result: AmpC no deterg)
CCc1ccccc1NC(=O)C1CCN(c2nn3c(=O)cc(C)nc3s2)CC1	none (no result: AmpC no deterg)
Cc1cccc(NC(=O)c2ccc(Cn3nc(N4CCN(c5ccccc5)CC4)ccc3=O)o2)c1C	none (no result: AmpC no deterg)
O=C(Nc1ccccc1C(=O)NCc1ccco1)Nc1cccc2ccccc12	AmpC no deterg 20µM
O=c1[nH][nH]c2cc(=O)n(-c3cccc(C(F)(F)F)c3)nc12	AmpC no deterg 20µM
Cc1ccn2c(=O)nc(SCC(=O)NCCc3ccccc3)nc2c1	AmpC detergent inconclusive, AmpC no deterg 32µM
N#CCCN1CCN(S(=O)(=O)c2ccc(S(=O)(=O)N3CCCCCC3)cc2)CC1	AmpC detergent inconclusive
COc1cc(NS(=O)(=O)c2ccc(NC(=S)Nc3ccccc3)cc2)nc(OC)n1	none
O=C(CN1C(=O)COc2ccc(S(=O)(=O)NC3CCCC3)cc21)Nc1ccc(Cl)cc1	none (no result: AmpC no deterg)
Cc1cc(C(=O)N/N=C/c2cn[nH]c2-c2ccccc2)cs1	none
COc1ccc(S(=O)(=O)N(Cc2nc(-c3cccc(C)c3)no2)C2CCCCC2)cc1	none (no result: AmpC no deterg)
Cc1cccc(CCNC(=O)C2CCN(S(=O)(=O)c3c(C)nn(C)c3C)CC2)c1	AmpC detergent inconclusive
CN(C)S(=O)(=O)c1cc(NC(=O)CSc2nn(-c3ccc(Cl)cc3)c(=S)s2)ccc1Cl	AmpC detergent inconclusive, AmpC no deterg 14µM
O=C(O)c1cc(O)c2c(c1)[C@@H]([C@H]1c3cc(C(=O)O)cc(O)c3C(=O)c3c(O[C@@H]4O[C@H](CO)[C@@H](O)[C@H](O)[C@H]4O)cccc31)c1cccc(O[C@@H]3O[C@H](CO)[C@@H](O)[C@H](O)[C@H]3O)c1C2=O	AmpC no deterg 1.3µM (no result: AmpC detergent)
CC(NC(=O)c1cccs1)C(c1cccs1)N1CCN(Cc2ccccc2)CC1 (stereo not given)	none
